Among all 330,000 compounds or so, about 7,700 (2.3%) were called active. A call without a number means that no potency is given here. Not shown: some 26% with an inconclusive outcome. Calls come from the whole dose curve; as a rule, active = well fitted inhibition curve with a large enough effect; inconclusive = small, poorly fitted or top-dose-only effect, or effect the other way; inactive = flat fitted curve, though single readings scatter. This excerpt belongs to a sample that is enriched for actives.
Potency is the fitted concentration of half-maximal effect.

This test in a line: qHTS screen for small molecules that inhibit ELG1-dependent DNA repair in human embryonic kidney (HEK293T) cells expressing luciferase-tagged ELG1. Note: nearly all actives have a fitted effect of over 55% in size. The following applies: HEK293T ELG1-luciferase reporter, luminescence, 16 h, DNA damage induced by 5-fluorouridine; series mostly up to 46.1 µM. The text has this: NIH Molecular Libraries Probe Production Network [MLPCN] NIH Chemical Genomics Center [NCGC] MLPCN Grant: 1 R03 MH092164-01 Assay Provider: Kyungjae Myung, NHGRI, NIH Keywords: MLPCN, qHTS, NCGC, genotoxicity, cancer Assay Overview: Cancer cells divide rapidly compared to normal cells in the body. During cell division, cancer cells need to duplicate their genome by DNA replication. The failure of genome duplication leads to cancer cells' death. Therefore, inhibitors of DNA replication could specifically kill cancer cells. Based on this concept, many chemotherapeutic agents were developed and have been used to treat cancer patients. However, there are a limited number of agents available in the clinical setting, and some of those that do exist have low efficacy and severe side effects. Therefore, if we can find the compounds that effectively block DNA replication either by directly damaging DNA or by inhibiting other cellular mechanisms, the options for cancer treatment will be broadened. With this in mind, we developed a quantitative high-throughput ELG1-luciferase reporter gene assay. Small molecules that specifically block ELG1 function in response to DNA damage can be identified by monitoring the suppression of luciferase activity. Since ELG1 defines a pathway for repairing DNA damage, agents blocking ELG1 function can be used to sensitize cancer cells to chemotherapeutic agents whose mechanism of action involves the induction of DNA damage.
Assay Protocol Summary: For genotoxicity screening, 2,000 cells in 4 uL/well were dispensed into white, solid-bottom 1536-well plates using a solenoid-based dispenser. Following transfer of 1 uL 5-Fluorouridine and 23 nL compound or DMSO vehicle by a pin tool, the plates were incubated 16 hr at 37 °C and 5% CO2. 5 ul ONE-Glo (Promega) was then added to each plate and following a 30 min incubation at room temperature, luciferase activity was quantified on a ViewLux CCD-based plate reader.
Take `Cc1[nH]c(=O)c(C(=O)/C=C/c2ccccc2)c2c1CCCC2`: the Potency is 8.2 µM (active). Next, `O=C(C(NS(=O)(=O)c1cccc2nsnc12)c1ccccc1)N1CCN(c2ccccn2)CC1` (stereo not drawn): “inactive”. Next, `CCCCC[C@@H]1C=C(C(=O)O)[C@H](c2ccc(C#N)cc2)N1S(=O)(=O)c1ccc(C)cc1`: “inactive”; `CC(=O)Nc1ccc(NS(=O)(=O)c2ccc3c(c2)NC(=O)CC(=O)N3)cc1`: “inactive”. On to `COc1ccc(C(C(=O)NC2CCCC2)N(CCCO)C(=O)Cn2nnc(-c3ccc(C)o3)n2)cc1` (stereo not drawn), for which the Potency result was “inactive”. `CCc1cccc(C)c1NS(=O)(=O)c1cc(Br)cnc1N`: the Potency entry is “inactive”.

With `CCOC(=O)[C@H]1[C@H]2COc3cc(OC)ccc3[C@@H]2N2C(=O)CN(Cc3ccc(Cl)cc3)C(=O)[C@@]12C`, the Potency result was “inactive”.

For `COC(=O)c1cnc(Nc2cc(C)ccc2OC)c2ccccc12`, the Potency result is “inactive”. Consider `CC(=O)Nc1ccc(S(=O)(=O)NC(C)C(=O)OCCOc2ccc(F)cc2)cc1` (stereo not drawn), for which the Potency entry was “inactive”. With `O=C(CCl)NNc1nc(-c2ccccc2)c2cc(Cl)ccc2n1`, the Potency entry was “inactive”. As for `C=C1CCC(N(O)c2cc(C)on2)C(=C)CCC2C1CC2(C)C` (stereo not drawn), the Potency result is “inactive”. For the compound `O=C(COC(=O)c1ccco1)Nc1ccc(Cl)cn1`, the Potency entry is “inactive”. The value for `O=[N+]([O-])c1ccccc1Nc1ccc(O)cc1` was “inactive”; that for `CN1CCN(S(=O)(=O)c2ccc(N3CCN(c4ccccc4O)CC3)c([N+](=O)[O-])c2)CC1` was “inactive”. As for `CN(C)CCNC(=O)Cc1ccc([N+](=O)[O-])cc1`, the Potency entry is “inactive”. The value for `COc1ccc(NC(=O)CN(C)CC(=O)Nc2cccc(C(F)(F)F)c2)cc1` was “inactive”; that for `C#CCOc1ccccc1/C=C1/C(=O)ON=C1C` was “inactive”. Next, `CC(C)n1cnc2c(NCc3ccccc3)cc(N[C@@H](CO)Cc3ccccc3)cc21`: 16.4 µM (active); `CCCCCCC(=O)Nc1nc(C)c(-c2csc(Nc3cc(Cl)ccc3OC)n2)s1`: “inactive”; `CCOC(=O)C1CCN(C(=O)Cn2nc(C)c3c(C)n(-c4ccccc4)nc3c2=O)CC1`: “inactive”. Next, `COc1ccc(S(=O)(=O)N2CCCCC2)cc1NC(=O)c1cc([N+](=O)[O-])ccc1N1CCOCC1`: “inactive”; `COc1cccc(CC(=O)Nc2nc(-c3ccc(OC)c(OC)c3)cs2)c1`: 25.9 µM (active).

As to `CCCOc1ccc(C(=O)C(CCC(CNCC)C(=O)c2ccc(OCCC)cc2)CNCC)cc1` (stereo not drawn), the Potency is 23.1 µM (active). With `Cc1cccc(NC(=O)CSc2nc3[nH]ncc3c(=O)[nH]2)c1`, the Potency entry is “inactive”. As for `COc1ccc(S(=O)(=O)/N=C2\C=C(NS(=O)(=O)c3ccccc3)C(=O)c3ccccc32)cc1`, the Potency is 23.1 µM (active). Next, `CCCOc1ccc(C2=CSC3=NCCN23)cc1Cl`: “inactive”. In the case of `Cc1c(C(=O)NCCN(C)C)oc2ccc(S(=O)(=O)N3CCCC3)cc12`, the Potency result is “inactive”.

Take `c1ccc(-n2nnnc2-c2cccnc2)cc1`: the Potency result was “inactive”. The value for `COC(=O)COc1ccc(S(=O)(=O)N2CCOCC2)cc1` was “inactive”; that for `CCC1(c2ccccc2)NC(=O)N(CC(=O)Nc2ccccc2C(=O)NC2CCCC2)C1=O` (stereo not drawn) was “inactive”. For the compound `COc1ccc(CNC(=O)CN(C(=O)c2csnn2)c2cnc3ccccc3c2)cc1`, the Potency result was “inactive”. As to `c1coc(CNc2ncnc3ccccc23)c1`, the Potency result was “inactive”. Next, `Cc1ccc(NC(=O)c2ccc(S(=O)(=O)NCC3CCCO3)cc2)cc1C` (stereo not drawn): “inactive”; `CN(CCC(=O)Nc1cc(S(=O)(=O)N(C)C)ccc1Cl)CC(=O)Nc1ccc(F)cc1`: “inactive”; `COc1ccc(NC(=O)CN2C(=O)C(c3ccccc3)=NC23CCCCCC3)cc1OC`: 23.1 µM (active).

As for `O=C(C1CCCN(S(=O)(=O)c2ccccc2)C1)N1CCN(c2ccc(F)cc2)CC1` (stereo not drawn), the Potency was 11.6 µM (active). Next, `C/C(=C\c1ccco1)CN1CCC(N2CCC(C(=O)N3CCOCC3)CC2)CC1`: “inactive”. Next, `COc1ccc(C(=O)O)cc1S(=O)(=O)NC1CCN(Cc2ccccc2)CC1`: “inactive”; `Cc1noc(C)c1CSCC(=O)N(CCC(C)C)c1c(N)n(Cc2ccccc2)c(=O)[nH]c1=O`: “inactive”. For `Cc1ccccc1C(=O)N1CCN(c2ccc(NC(=O)c3cccs3)cc2)CC1`, the Potency was 9.2 µM (active). Take `Cn1c(=O)c2c(nc(NCCc3ccccc3)n2Cc2ccccc2)n(C)c1=O`: the Potency was 23.1 µM (active). The value for `CN(c1ccccc1)S(=O)(=O)c1ccc(Cl)c(C(=O)OCC(N)=O)c1` was “inactive”. Next, `CCOC(=O)C1CCN(S(=O)(=O)c2c(C)noc2C)CC1`: “inactive”.

As to `COc1cc(C(O)c2nc3ccccc3n2C)cc(OC)c1OC` (stereo not drawn), the Potency entry is “inactive”. The value for `N#Cc1cccc(NC(=O)C2CCCN(C(=O)c3ccc(Cl)cc3)C2)c1` (stereo not drawn) was “inactive”; that for `CCOc1ccc(OCC)c(NC(=O)CN(C)S(=O)(=O)c2cccc3nsnc23)c1` was 16.4 µM (active). `Cc1ccc(C)c(S(=O)(=O)N2CCN(C(=O)Nc3ccccc3)CC2)c1`: the Potency entry was “inactive”. As for `C=CC[C@H](CC(=O)NCCO)C(=O)N[C@@H](COC(=O)[C@@H](CC=C)Cc1ccc(F)cc1)Cc1c[nH]c2ccccc12`, the Potency entry was “inactive”.

The values are drawn from PubChem BioAssay AID504467 (National Center for Advancing Translational Sciences (NCATS), 2011).
